Bioassay records: PubChem BioAssay, National Center for Advancing Translational Sciences (NCATS)
This is a sample that favours compounds with a hit; in the whole collection about 7.8% have one here.
LASV entry inh = blocks Lassa virus binding to or entry into cells; AID 540256; Lassa virus pseudotype entry inhibition, cell reporter; 300,000 tested, 1.2% active; Potency, µM (series often up to 37.9 µM), for the others: at the top dose activity change, negative = inhibition, actives largely listed as inhibitors; calls by dose curve; tested in HEK293 cells; also: potency is read from the fitted curve at half-maximal effect; nearly all actives have a fitted effect of over 50% in size
HCMV inh = inhibitors of human cytomegalovirus; HFF cells, HCMV-luciferase reporter, 72 h; stronger effect = lower value; activity change, negative = inhibition, % at 57.5 µM; 410,000 tested, 4.5% active; AID 1259415; in the data active = activity change below about -60%; inconclusive = no clear call, values can overlap the other calls; inactive = above about -39%
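Human foreskin fibroblasts infected with luciferase-reporter HCMV at MOI 1 PFU/cell, compounds at two doses. Luciferase measured 72 h post infection; normalized to buffer-only basal and Salinomycin (10uM) controls.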
MARV entry inh = blocks Marburg virus binding to or entry into cells; Marburg virus pseudotyped entry inhibition, cell reporter; Potency, µM (series often up to 37.8 µM), for the others: top-dose activity change, negative = inhibition, hits mostly inhibitors; 300,000 tested, 1.8% active; AID 540276; calls by dose curve; tested in HEK293 cells; also: potency is read from the fitted curve at half-maximal effect
Vaccinia Venus = vaccinia inhibition (Venus reporter). Vaccinia virus Venus reporter expression, fluorescence. Potency, µM (series often up to 36.5 µM), for the others: at the top dose activity change, negative = inhibition, usual class: inhibitors. 330,000 tested, 0.46% active. AID 720580; calls by dose curve; tested in A549 cells; also: potency is read from the fitted curve at half-maximal effect; nearly all actives have a fitted effect of over 30% in size
Vaccinia mCherry = vaccinia inhibition (mCherry reporter). Potency, µM (top dose mostly 36.5 µM), for inactives: at the top dose activity change, negative = inhibition, most hits filed as inhibitors. Vaccinia virus mCherry reporter infection, fluorescence. AID 720579. 310,000 tested, 0.63% active; calls by dose curve; tested in A549 cells; also: potency is read from the fitted curve at half-maximal effect; nearly all actives have a fitted effect of over 35% in size
HCV inhibitor = blocks hepatitis C virus; Potency, µM (titrated, usually from 41.8 µM), for the others: at the highest dose activity change, negative = inhibition, hits mostly inhibitors; AID 651820; 340,000 tested, 3.4% active; Huh7.5.1 HCVcc-Cre infection, luciferase reporter, 44 h; active = well fitted inhibition curve with a large enough effect; inconclusive = small, poorly fitted or top-dose-only effect, or another doubt; inactive = no such curve, though single readings can be large or run the other way; also: potency is read from the fitted curve at half-maximal effect
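Infectious HCV cell culture screen: compound-treated cells (1,000/well, pre-plated 4 h) are infected with HCVcc-Cre at roughly 0.5 moi and grown 44 h. Infection is quantified by luciferase signal after 15 min substrate incubation at room temperature.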
* hit, by the source's call; i = inactive; ? = inconclusive; · = not tested or not shown; ! = a repeat was not active; [ ] = dose if it differs, or a comment. % is scaled to controls: 0 for no effect and ±100 for the full control effect.

SMILES | LASV entry inh | HCMV inh | MARV entry inh | Vaccinia Venus | Vaccinia mCherry | HCV inhibitor
O=C(Nc1ccc(NC(=O)c2cccs2)cc1)c1ccc(Cl)cc1 | -2%[46.1 µM] | 2 | · | -4% | -3% | ·
Cc1nc2cc(NC(=O)Nc3ccc(N4CCOCC4)cc3)ccc2n1C | 1% | -63* | 6% | -4% | -2% | 18%
COc1ccc(Cl)cc1-c1cc(C(=O)NCc2ccc(F)cc2)[nH]n1 | · | -4 | · | -14% | i | ·
CCn1nnnc1NCc1ccc(OCc2ccc(F)cc2Cl)c(OC)c1 | ? | -13 | 10µM* | -13% | ? | ?
Cc1ccc(Nc2ncc(C(=O)NCCCN3CCN(C)CC3)c3ccccc23)cc1Cl | ? | -19 | ? | -13% | -19% | 10µM*
COc1ccc(CCNC(=O)c2csc3c2CCCC3)cc1OC | -8%[46.1 µM] | -34 | ? | -12% | -10% | -21%
O=C(CSc1ccccc1)NCC1(N2CCOCC2)CCCCC1 | 1% | -77* | -29% | -4% | -18% | -12%
Cc1ccc(C(=O)NNC(=S)NC(=O)c2ccccc2)cc1 | ? | -85* | -10% | ? | ? | ?
CCOc1cccc(/C=C/c2ccc3cccc(O)c3n2)c1O | ? | -100* | ? | -20% | -22% | 14µM*
CCN(c1ccccc1)S(=O)(=O)c1ccc2ccccc2c1 | 8% | -20 | -24% | 1% | -7% | 5.6µM*
COc1ccc(OCC(=O)NC2CC(=O)N(c3cccc(OC)c3)C2)cc1 (stereo not given) | -12%[46.1 µM] | -10 | · | -5%[7.34 µM] | -7%[7.34 µM] | ·
CCO[C@H]1OC(C(=O)N2CCN(C)CC2)=C[C@@H](C)[C@@H]1CCCO | · | -97* | · | -5% | -2% | 1%
CCCCSc1ccc2nc(-c3ccc(C#N)cc3)cn2c1 | ? | -4 | -25% | -23% | · | ?
COc1ccc2[nH]c3c(=O)n(/N=C/[C@H]4C(C)C=C(C)CC4C)c(=O)[nH]c3c2c1 (stereo not given in full) | -4% | -80* | -31% | · | · | ?
O=C(COc1cccc(NC(=O)c2cccc([N+](=O)[O-])c2)c1)c1ccc(Br)cc1 | 22µM* | -73* | ? | ? | · | 14µM*
CC1=C(C(=O)Nc2ccccn2)C(c2ccccc2)n2ncnc2N1 (stereo not given) | 7% | -5 | 4% | -1% | · | 10%
CC1CCN(S(=O)(=O)c2ccc3c(c2)N(CC(=O)NCC(C)c2ccccc2)C(=O)CO3)CC1 (stereo not given) | -15%[46.1 µM] | -7 | -13%[46.1 µM] | 0% | -9% | ·
Cc1cc2c(cc1NS(=O)(=O)c1ccc(F)cc1)n(C)c(=O)c(=O)n2C | 1%[46.1 µM] | 33 | · | 1% | 15% | ·
COc1ccc2c(c1)C(CC(C)=O)N(c1ccc(-c3cccs3)cc1)C(c1ccsc1)=C2 (stereo not given) | · | -90* | · | -5% | 0% | ·
CCOc1ccc(OCC)c(NC(=O)C(NS(=O)(=O)c2cccs2)c2ccccc2)c1 (stereo not given) | -24%[46.1 µM] | 14 | 30%[46.1 µM] | -20% | -23% | ·
CCC1=C(OC(=O)N(CC)CC)N2C(=O)OC(=NCc3ccccc3)[C@]2(C)[C@H]2C1=CC[C@H]1C(=O)N(CC(=O)OC)C(=O)[C@H]12 | · | -62* | · | -12% | -27% | 4%
CCN(CC)CCC(=O)Nc1ccc2c(c1)N(C(=O)CN(CC)CC)c1ccccc1CC2 | ? | -10 | 6.3µM* | -12% | · | ?
COc1ccc(CCNc2cc(C)nc3c(-c4ccccc4)cnn23)cc1OC | 8.9µM* | -68* | 9.2µM* | -20% | -11% | ?
Cc1ccc(C)c(OCC(=O)Nc2ccccc2N2CCCC2)c1 | 4%[46.1 µM] | -19 | ? | -21% | ? | -10%
CCOc1ccc(NC(=O)Cn2ccn3nc(-c4ccc(OC)c(OC)c4)cc3c2=O)cc1 | ? | 20 | · | 0% | -7% | ·
SMILES | LASV entry inh | HCMV inh | MARV entry inh | Vaccinia Venus | Vaccinia mCherry | HCV inhibitor
O=C(COCc1cc(-c2cccs2)on1)N1CCN(c2cccc(Cl)c2)CC1 | -1%[46.1 µM] | -10 | · | -12% | -19% | ·
Cc1ccc(/C=C/c2ccc(N(C)C)cc2)[n+](C)c1 | · | -98* | · | 152% | -16% | 3.2µM*
CC(CCN1CCCCc2nc(C)c(C)cc21)=NO[C@@H](C)CN1CCCCc2nc(C)c(C)cc21 | ? | · | 6%[14.2 µM] | · | · | ·
Cn1cnc(S(=O)(=O)N2CCC[C@@H]2c2noc3ccccc23)c1 | · | -5 | · | · | · | ·
Cc1ccccc1NC(=O)c1c2c(nc3ccccc13)CCC2 | 15% | -71* | 10%[46.1 µM] | -7% | 6% | -15%
CC(=O)c1ccccc1NC(=O)c1ccc2c(c1)NC(=O)C(C)S2 (stereo not given) | -33% | -16 | ? | 0% | 2% | 11µM*
CCN(CC)S(=O)(=O)c1ccc(N2CCOCC2)c(NC(=O)C2CC2)c1 | 13% | -19 | -8%[46.1 µM] | -4% | -8% | ?
CCn1ccc2c(OCC(=O)Nc3ccc(C(C)=O)cc3)cccc2c1=O | -1%[46.1 µM] | 8 | · | -6% | -5% | ·
CC(Oc1ccccc1)C(=O)Nc1nnc(S(=O)(=O)N2CCCCCC2)s1 (stereo not given) | -4%[46.1 µM] | -69*! | · | -15% | -23% | 16%
CN(C)c1ccc(/C=N/NC(N)=S)cc1[N+](=O)[O-] | -5% | 12 | -8%[46.1 µM] | 4µM* | 3.5µM* | 9%
CCOc1cc(-c2nccc3cc(OC)c(OC)cc23)cc(OCC)c1OCC | ? | -27 | 13µM* | -12% | -14% | ?
CC(NC1CCCCC1)C(O)C12CC3CC(CC(C3)C1)C2 (stereo not given) | ? | -23 | 7.3µM* | -16% | ? | ?
COc1ccccc1OCC(O)Cn1c(=N)n(Cc2ccccc2)c2ccccc21 (stereo not given) | ? | -25 | ? | · | · | ?
O=C(NC(=S)Nc1ccc(CN2CCOCC2)cc1)c1ccc2c(c1)OCCO2 | -24% | 12 | 10µM* | ? | ? | 35µM*
OC(Cc1ccc2ccccc2n1)c1c(Cl)cccc1Cl (stereo not given) | · | · | · | 1% | 8% | ·
COc1ccc(-c2noc(CSc3nnc(Cc4ccccc4)n3-c3ccccc3)n2)cc1OC | 6.3µM* | -21 | -22%[46.1 µM] | -15% | -13% | ·
O=C(CSc1nc2c([nH]c3ccccc32)c(=O)n1-c1ccc(F)cc1)NC1CCCCC1 | 0%[46.1 µM] | -22 | · | -17%[7.34 µM] | -17%[7.34 µM] | ·
CC(=O)NC(C)c1cc(F)c2cccnc2c1O (stereo not given) | · | -9 | · | · | · | ·
Cc1cccc(/C=N/Nc2cc(N3CCOCC3)nc(N3CCOCC3)n2)c1 | ? | -15 | 1.4µM* | ? | ? | 6.3µM*
C/C(=N\Nc1nc(C)cc(-c2ccccc2)n1)c1cccc(N)c1 | · | -34 | · | · | · | 6.3µM*
